# Compound activity deposited in PubChem by National Center for Advancing Translational Sciences (NCATS).
# IL-1B inflam inh: blocks inflammasome-driven IL-1 beta release | THP-1 LPS/ATP IL-1B secretion, AlphaLISA, 16 h; stronger effect = lower value | activity change, % at 57.5 µM | 4.7% of 360,000 active | AID 743279; in the data active = activity change below about -50%; inconclusive = mostly about -30% to -49%; note: % is set by controls: 0 for no effect and ±100 for the full control effect
#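 Secreted IL-1B measured by AlphaLISA bead assay after 16 h compound exposure of THP-1 cells; compounds (final up to 57.5 uM) added 1 h before LPS (250 ng/mL) and ATP (1.25 mM) stimulation; lower signal means less secretion.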
# SW480 rerep: inducers of DNA re-replication in SW480 colon cancer cells; 1.8% of 340,000 active; Potency, µM (series often up to 46.1 µM), for the others: at the top dose re-replication activation, actives largely listed as activators; SW480 DNA re-replication, Hoechst DNA content imaging, 48 h; note: potency is the fitted concentration of half-maximal effect; % of control where 0% means no effect; nearly all actives have a fitted effect of over 55% in size
#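 Image-based read-out: total Hoechst fluorescence of nuclei (405 nm excitation, 500-530 nm emission), with hits raising the fraction of high-intensity nuclei. SW480 colon cells incubated 48 hr with compounds at 37 C.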
# TDP1 cell noCPT: qHTS for Inhibitors of human tyrosyl-DNA phosphodiesterase 1 (TDP1): qHTS in cells in absence of CPT | DT40 Tdp1-/- hTDP1 cells, no CPT, ATP luminescence, 48 h | Potency, µM (titrated, usually from 46.2 µM), inactives show at the top dose activity change, negative = growth inhibition, actives largely listed as inhibitors | 15% of 420,000 active | AID 686978, 2013; note: potency is the fitted concentration of half-maximal effect; % is set by controls: 0 for no effect and ±100 for the full control effect; nearly all actives have a fitted effect of over 55% in size
#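 Chicken DT40 Tdp1-/- cells complemented with human TDP1, screened without camptothecin (DMSO vehicle only), 400 cells/well. Compounds pin-transferred, cells incubated at 37 °C for at least 48 hr. Growth read as ATP-dependent luminescence (CellTiter-Glo, 30 min at RT).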
# TDP1 cell CPT: DT40-hTDP1 cell growth loss with CPT; chicken DT40 Tdp1-/-;hTDP1 cells + 20 nM CPT, ATP luminescence, 48 h; Potency, µM (top dose mostly 46.2 µM), for inactives: at the top dose activity change, negative = growth inhibition, usual class: inhibitors; 12% of 420,000 active; AID 686979; note: potency is the fitted concentration of half-maximal effect; % is set by controls: 0 for no effect and ±100 for the full control effect; nearly all actives have a fitted effect of over 55% in size
#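 Cell growth measured by CellTiter-Glo luminescence after a minimum 48 h, 37 C compound exposure with 20 nM CPT in Tdp1-knockout DT40 cells stably expressing hTDP1, seeded 400/well; qHTS titration format.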
# BCR signal inh: inhibitors of chronic active B-cell receptor signaling; 0.05% of 340,000 active; ABC-DLBCL IkBa-CBG/CBR reporter, luminescence ratio, 4 h; Potency, µM (doses to about 46.1 µM), for the others: top-dose activity change, negative = inhibition, most hits filed as inhibitors; active = well fitted inhibition curve with a large enough effect in the signal ratio, with a control signal flat, not every such curve was filed as active; inconclusive = small, poorly fitted or top-dose-only effect, or effect the other way, or a change in a side signal; the % refers to the signal ratio;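 note: potency is the fitted concentration of half-maximal effect; plate controls were basal doxycycline-induced cells for no effect and cells given 10 µM MG132 for full effect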
#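 Compounds up to 46 uM were incubated four hours with TMD8 cells whose green CBG68 luciferase is fused to IkappaBalpha; red CBR luminescence normalised the signal, and concentration-effect curves were fitted to fusion, red and ratio data.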
# MCF10A rereplic: inducers of DNA re-replication in MCF 10A breast cells; Potency, µM (highest dose often 46.1 µM), for inactives: top-dose activity, positive = re-replication, usual class: activators; AID 624296; 2.9% of 350,000 active; MCF 10A DNA re-replication, Hoechst nuclear intensity, 48 h; note: potency is the fitted concentration of half-maximal effect; % of control where 0% means no effect; nearly all actives have a fitted effect of over 50% in size
# An asterisk follows results filed as active; ? = inconclusive; . = no result given; [ ] = another dose, or the depositor's remark. Rows were chosen to be rich in hits. Some 19% of all compounds tested hit in one or more screens of this group. Unless noted, calls come from the whole dose curve; as a rule, active = well fitted curve in the direction sought with a large enough effect; inconclusive = small, poorly fitted or top-dose-only effect, or another doubt; inactive = no such curve, though single readings can be large; an effect the other way counts as inactive or inconclusive.
SMILES,IL-1B inflam inh,SW480 rerep,TDP1 cell noCPT,TDP1 cell CPT,BCR signal inh,MCF10A rereplic
COc1ccc(S(=O)(=O)c2c(Nc3c(C)cccc3C)sc(C(=O)c3ccc(F)cc3)c2N)cc1,.,.,5.17µM*,5.8µM*,.,.
COc1cc2c(cc1OC)CN(C(=O)COc1ccc(C)c(C)c1)CC2,-2.1,-4.1%,?,?,?,6.1%
FC(F)Sc1ccc(-n2c(-c3ccc(Cl)cc3)c[n+]3c2CCC3)cc1,?,17.8%,14.6µM*,11.6µM*,4.6%,?
CCC1CN(C(=O)NCc2cccc(OC)c2)c2cc(Cl)ccc2O1 (centres undefined),0.0,-5.4%,?,14.6µM*,?,?
OC[C@H]1O[C@@H](O[C@H]2[C@H](O)[C@@H](O)[C@H](O)O[C@@H]2CO)[C@H](O)[C@@H](O)[C@@H]1O,.,.,-13.3%,18.5%,.,.
Cc1cn([C@H]2C[C@H](O)[C@@H](CNC=O)O2)c(=O)[nH]c1=O,9.0,.,?,-13.2%,.,.
CCOC(=O)c1cc2c(=O)n3ccccc3nc2n(Cc2ccco2)c1=NC(=O)c1ccc(C)c(C)c1,.,.,?,-23.0%,.,.
CCOC(=O)C(C)Oc1cccc2c(=O)n(CC(=O)Nc3ccc(OC)cc3)ccc12 (centres undefined),-54.6*,.,-21.7%,-13.9%,.,.
COc1ccc(N2CCN(C(=O)CCCn3c(=O)[nH]c4cc(Cl)ccc4c3=O)CC2)cc1,7.1,-12.5%,?,?,0.4%,3.7%
COc1cc(NC(=O)C(Cc2ccccc2)NS(=O)(=O)c2cccc3nsnc23)cc(OC)c1 (centres undefined),.,.,16.4µM*,16.4µM*,.,.
CCC(=O)N1CCC2(CC1)Oc1ccc(Cl)cc1C(=O)C21CC(c2ccccc2)=NO1 (centres undefined),-18.6,-3.1%,25.9µM*,?,?,8.1%
Cc1ccc(/C=C/S(=O)(=O)NCCC(=O)NCc2ccccc2F)cc1,-10.9,2.1%,-25.9%,-1.7%,-5.2%,0.7%
Cc1ccc(-c2nc3c(Cl)cc(C(F)(F)F)cn3c2Cc2ccccc2)cc1,33.1,.,?,?,.,.
C[C@@H]1COC(=O)[C@@H](CC(=O)OC(C)(C)C)C/C=C\C[C@@H](CC(=O)N[C@@H](CO)Cc2ccccc2)C(=O)N1,-2.2,-7.9%,?,?,?,8.3%
COc1cc2ccccc2cc1C(=O)OCc1nc2ccsc2c(=O)[nH]1,-25.5,3.8%,?,5.8µM*,?,?
Cn1nnnc1SCC(=O)Nc1ccc(C(=O)N2CCN(Cc3ccccc3F)CC2)cc1,-5.0,-3.5%,4.9%,-19.3%,2.4%,1.5%
Cc1cc(C)cc(OCC(=O)Nc2cccc(-c3nc4ccccc4[nH]3)c2)c1,.,.,-84.6%,?,.,.
CCOC(=O)N1CCN(C(=O)C[C@@H]2C[C@@]3(C(=O)OC)CC(C)(C)CC=C3N(Cc3cccc4ccccc34)C2=O)CC1,-22.0,.,18.4µM*,16.4µM*,.,.
COc1ccc(OC)c(/C=N/Nc2nc(C)cc(=O)[nH]2)c1,-3.1,-1.3%,?,-0.7%,-2.0%,-21.8%
CCSc1nc(C)nc2sc(C)c(C)c12,60.2,-1.5%,15.8%,0.7%,?,13.2%
Cn1cnnc1SC1c2cccc3cccc(c23)C1NS(=O)(=O)c1ccccc1 (centres undefined),-13.4,0.4%,-4.1%,4.9%,-0.6%,-0.6%
CC(C)c1ccccc1NC(=O)c1cccc(NC(=O)c2ccccc2)c1,-12.0,10.0%,?,16.4µM*,-1.3%,?
COc1cc(-c2cc(C)c3c(OC)ccc(OC)c3n2)cc2c1OCCN(Cc1cn(C)nc1C)C2,.,.,-21.9%,32.7%[9.04 µM],.,.
Cc1cc(Nc2ccc([N+](=O)[O-])cc2)nc2ccccc12,0.0,?,-6.7%,-0.4%,?,?
Cc1nn(C)c(Oc2ccccc2)c1CCNC(=O)C(C)(C)C,10.6,-0.9%,-1.8%,-4.0%,-11.2%,-3.0%
SMILES,IL-1B inflam inh,SW480 rerep,TDP1 cell noCPT,TDP1 cell CPT,BCR signal inh,MCF10A rereplic
COc1ccc(NC(=O)c2ccc(C)cc2)c[n+]1[O-],7.3,0.7%,-0.7%,?,4.6%,-18.6%
Cc1ccc(Cn2c(C(=O)O)c(CNCCc3ccco3)c3ccc(C)cc32)cc1,.,.,-17.7%,-23.5%,.,.
CCn1cc(C(=O)N(C)c2ccc(C(C)C)cc2)c2cc(OC)c(OC)cc2c1=O,.,.,18.4µM*,?,.,.
CN(C)c1ncc2ncc(=O)n(Cc3cccs3)c2n1,.,.,20.6µM*,?,.,.
COc1cc(Nc2nc3ccc(Cl)cc3nc2-n2nc(C)cc2C)cc(OC)c1,.,.,7.8%,0.2%,.,.
C[C@@H]1CN([C@@H](C)CO)S(=O)(=O)c2ccc(C#CC3CCCCC3)cc2O[C@@H]1CN(C)Cc1cccnc1,-66.3*,.,5.17µM*,14.6µM*,.,.
CCOC(=O)C1=C(CSc2nc(C)cc(C)c2C#N)OC(N)=C(C#N)C1c1ccccc1 (centres undefined),11.8,-2.1%,23.1µM*,?,?,2.1%
CN(C)CCNCCCNc1c2ccccc2nc2cccc([N+](=O)[O-])c12,?,?,0.103µM*,0.0517µM*,.,?
CS(=O)(=O)N1Cc2ccccc2CC1C(=O)OCC(=O)NCCc1ccc(S(N)(=O)=O)cc1 (centres undefined),-1.4,3.8%,7.0%,-4.8%,?,14.8%
CCN1CCN(CCOc2cccc(Cl)c2Cl)CC1,2.0,?,?,?,-1.8%,?
CCCN(CCC)CCCNC(=O)c1cc2c(-c3ccc(Cl)cc3)nn(C)c2s1,.,.,8.2µM*,13µM*,.,.
Cc1ccc(OCCCCCCN2CCNCC2)c(Br)c1,-89.0*,?,20.6µM*,?,.,?
Cc1cc(SCC(=O)c2ccc(O)c(O)c2)n2nc(C)c(-c3ccccc3)c2n1,0.0,7.31µM*,14.6µM*,18.4µM*,1.4%,?
O=C(N1CCOCC1)N1CCN(c2ccccn2)CC1,0.9,3.8%,4.1%,4.5%,0.4%,-6.4%
O=[N+]([O-])c1ccc(NCCNS(=O)(=O)c2ccccc2)cc1,14.0,-7.4%,?,-8.4%,-7.3%,13.2%
CCCN(CCC)C(=O)c1cc2c(=O)n3cccc(C)c3nc2s1,15.3,19.4%,18.4µM*,?,-1.9%,?
COc1ccc(CC(=O)Nc2cc(S(=O)(=O)N3CCCCC3)ccc2C)cc1,2.6,29.6%,20.6µM*,?,-6.8%,4.3%
COc1ccc(Cl)cc1C(=O)Nc1ccccc1N1CCN(C(=O)C(C)C)CC1,?,26.0%,18.4µM*,29.1µM*,-0.4%,17.9%
